The structures appear in SMILES notation. The panel holds about 83,000 compounds, 20% with a hit somewhere; the sample as a whole holds those more often.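 Compound tested at a single concentration for 48 hours in 96-well plates; a percent growth value below 10 was scored as active.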 A number with no mark means an inactive call. The source made the active and inactive calls.

This assay relates to MDA-MB-435 melanoma. Put plainly: NCI-60 one-dose screen, 48 h (100 = growth as untreated, 0 = no growth, -100 = all killed). The settings on record: 10 µM. As to the method:
Growth inhibition of the MDA-MB-435 human Melanoma tumor cell line is measured as a screen for anti-cancer activity. Cells are grown in 96 well plates and exposed to the test compound for 48 hours. Compounds are tested at a single concentration, which is 10^-5 M for most compounds. The reported endpoint is percent growth (GI% or GIPRCNT), where numbers from 0 - 100% represent growth inhibition, and numbers from -100% - 0 represent cell death. For example, a value of 40 represents 60% growth inhibition. A value of 0 means no net growth occurred over the course of the experiment. A value of -40 indicates 40% of cells at the beginning of the experiment died by the end of the experiment. A value of -100 means all cells are dead at the end of the experiment.
NCI-60 Human Tumor Cell Lines Screen was performed using the standard one-dose NCI protocol, which is described in more detail at https://dtp.cancer.gov/discovery_development/nci-60/default.htm.
Compounds with GIPRCNT values below 10 were considered active. Activity score was based on GIPRCNT using the following formula: […]
Score is 0 for GIPRCNT values of 100 or above, 50 for GIPRCNT values of 0, and 100 for GIPRCNT values of -100.
`CC(C)=CCc1cc(O)cc2c1OC(C=C(C)C)C1=C2C(=O)C2=C(C1=O)S(=O)(=O)CCN2` (stereo not given): the growth is -68.3% (active).
As to `COc1ccc(OC)c2c1C(=O)CC2C` (stereo not given), the growth is 102%.
Turning to `CC(=O)C1CCC2C3CC(F)C4=CC(=O)CCC4(C)C3C(O)CC12C` (stereo not given), the growth is 102%.
As for `COc1ccc2nc3ccccc3c(NCCNCC(C)O)c2c1` (stereo not given), the growth was 1.44% (active).
The figure for `CC1CN(Cc2ccccc2)C(=O)NC1=O` (stereo not given) is 110%; for `Oc1[nH]c2cc(Cl)ccc2c1/C=c1/ccc2c(c1)N=C(c1cc(F)cc(F)c1)N=2` it is -32.5% (active); for `CC(=O)N1N=C(c2ccc(Cl)cc2)CC1c1sc(Cl)nc1Cl` (stereo not given) it is 89.2%.
With `COc1cc(CNCCCCCCN2C(=O)c3cccc4cccc(c34)C2=O)ccc1O` the figure was 58.1%; with `COc1cc2nc(Nc3cccc(C(=O)O)c3)nc(N)c2cc1OC`, 107%.
The figure for `CC(=O)c1cc(Cl)ccc1O` is 101%.
With `O=C(Nc1ccncc1)C(=O)c1cn(S(=O)(=O)c2cc(Cl)cc(Cl)c2)c2ccccc12`, the growth was 8.83% (active).
`COc1cc(NC(=O)CCSc2nc3ccc(C)cc3c(=O)n2Cc2ccccc2)cc(OC)c1OC`: the growth was 92.1%.
The figure for `O=c1[nH]c2ccc(Cl)cc2c2ccccc12` is 72.1%; for `COc1cc(/C=C/C(=O)c2ccc(Cl)cc2)ccc1OS(=O)(=O)c1ccc(C)cc1` it is 81.2%; for `CCCCCCCCCCCCC1C/C=C\CCCC(=O)O1` (stereo not given) it is 105%.
With `O=C1/C(=C\c2ccc(F)cc2)CN(C(=O)c2ccc([N+](=O)[O-])cc2)C/C1=C\c1ccc(F)cc1` the figure was -30% (active).
The figure for `Cc1cc(Cl)nc(N(CCCNc2ccnc3cc(Cl)ccc23)Cc2cccs2)n1` is 3.55% (active); for `N=C(N)c1ccc(-c2ccc(-c3cccs3)o2)cc1` it is -49.3% (active); for `N=C(N)c1ccc(-c2ccc(-c3cccs3)s2)cc1` it is -85.9% (active).
As to `Cc1[nH]nc2c1C(c1cnn(C)c1)C(C#N)=C(N)O2` (stereo not given), the growth was 101%.
The figure for `COc1cc2c(cc1OCCCN1CCN(c3ncnc4ccccc34)CC1)N=CC1CCCN1C2=O` (stereo not given) is -67.8% (active); for `Clc1cc2c(c(CSc3nc4ccccc4n4cccc34)c1)OCOC2` it is 92.2%; for `CNc1ccc(CSc2ccc(C)cc2)cc1` it is 85.2%.
With `CC/C(C)=C(\C)C(=O)O` the figure was 99.1%; with `CS(=O)(=O)Nc1ccc(Nc2c3ccccc3nc3cc(N)ccc23)cc1`, 53.6%.
Regarding `Nc1nc(Nc2ccccc2)n[nH]1`, the growth is 99.2%.
The figure for `COc1ccc(Nc2nc3ccc(NC(=O)NC4CCCCC4)cc3[nH]c2=O)cc1` is 105%; for `O=[N+]([O-])c1cccc(N=Cc2ccc3c(c2)OCO3)c1` it is 102%; for `CCN(CC)CCCOCCCNc1cc(OC)cc2cccnc12` it is 112%.
The figure for `O=C(N/N=C\c1cc(Cl)ccc1[N+](=O)[O-])c1ccco1` is 100%; for `COc1ccc(/C=C/C(=O)Nc2ccc(-c3nc4ccc(OC)cc4s3)cc2)cc1` it is 102%; for `CC(=O)N1C/C(=C/c2ccc(Cl)cc2)C(=O)/C(=C/c2ccc(Cl)cc2)C1` it is -50.3% (active).
With `COc1cc(/C(=C2/O[C@@H]([C@H]3COC(C)(C)O3)[C@H]3OC(C)(C)O[C@@H]23)c2ccc3ccccc3c2)cc(OC)c1OC` the figure was 26.2%; with `CCc1ccc2c(c1)N(CCO)C1=C(C(=O)OC1)C2c1ccccc1` (stereo not given), 21.6%; with `CCCCN(CCCC)CCCCCCCCC(O)c1cc2ccccc2c2ccccc12` (stereo not given), 67.3%.
As for `COc1ccc2c(c1)O/C(=C\c1ccc([N+](=O)[O-])s1)C2=O`, the growth was 51.7%.
With `N=c1nc(N)ncn1-c1ccccc1` the figure was 107%; with `COc1ccc(OC)c(/C=C/c2nc(SCc3ccccc3)n(-c3ccc(Cl)cc3)n2)c1`, -24.9% (active); with `CC1(C)Cc2c(sc3ncn4nc(-c5ccc(O)cc5)nc4c23)CO1`, 77.4%.
With `N#CC1=C(Nc2ccccc2Cl)SC(c2ccccc2O)NC1=O` (stereo not given) the figure was 120%.

(Values after PubChem BioAssay (NCI).)
